Results reported in PubChem BioAssay (NCATS).
Results filed as inconclusive are left out. Active and inactive are the calls of the source. Calls come from the whole dose curve; as a rule, active = well fitted curve in the direction sought with a large enough effect; inconclusive = small, poorly fitted or top-dose-only effect, or another doubt; inactive = no such curve, though single readings can be large; an effect the other way counts as inactive or inconclusive.

Tests used:
[1] = Cellular Toxicity (caspase-3) N2a (AID 665); details: N2a cells, luminescence, normalized: DMSO 0%, 10 µM staurosporine 100%; at 92.2 µM (top of the series);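 note: compound exposure lasted 16 h at 37 °C before readout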
In short: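 Mouse N2a neuroblastoma cells, 1500 per well, treated 16 h at 37 °C in complete medium; caspase-3/7 activity by Caspase-Glo luminescence after 1 h. Normalized to DMSO and 10 uM staurosporine; AC50 from Hill fits.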

[2] = Cellular Toxicity (caspase-3) NIH 3T3 (AID 666);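 note: caspase signal read after 16 h compound exposure; 0% = DMSO basal and 100% = 100 µM tamoxifen stimulation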
In short: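 Mouse NIH 3T3 fibroblasts (1000/well) treated 16 h at 37 C; caspase-3/7 activity measured by Caspase-Glo 3/7 luminescence after 20 min. Normalized to DMSO and 100 uM tamoxifen; AC50 from Hill fits.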

[3] = target: Cytochrome P450 3A4 (Homo sapiens) (UniProt P08684); test: qHTS Assay for Inhibitors and Substrates of Cytochrome P450 3A4 (AID 884); note: % is set by controls: 0 for no effect and ±100 for the full control effect; nearly all actives have a fitted effect of over 50% in size
In short: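 20 nM human CYP3A4 with 25 uM Luciferin-PPXE (at KM) in 200 mM KPO4, preincubated 10 min with compound; NADPH regeneration started a 60 min RT reaction. Luciferin detected by luminescence, normalized to 57 uM ketoconazole as full inhibition.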

[4] = Confirmation and Secondary Assay for Modulators of Hemoglobin Beta Chain Splicing at IVS2 654 locus (AID 910);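 note: HeLa cells stably carrying EGFP split by mutant beta-globin IVS2-654 intron; % of control where 0% means no effect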
In short: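 HeLa cells stably expressing EGFP interrupted by β-globin IVS2-654 intron, seeded overnight in Opti-MEM/2% FCS, then treated 2 days at 37 °C. Restored splicing read as total peak GFP intensity per well by laser scanning cytometry (488 nm excitation, 500–520 nm emission); 500 nM antisense PNA as control.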

[5] = Cell Viability - LYMP2-001 (AID 921);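 note: 0% = DMSO only and full inhibition = tetraoctylammonium bromide control wells; nearly all actives have a fitted effect of over 70% in size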
In short: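 Steps: seed 2500 lymphoblastoid cells/well; 5 hr, 37 C; add compound; 24 hr, 37 C; CellTiter-Glo reagent, 30 min room temperature; read luminescence. Concentration-response modeled by Hill equation for AC50.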

[6] = MultiTox-Fluor Cytotoxicity Assay - LYMP1-001 - Dead Cells (AID 946);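 note: cells exposed to compound for 16 h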
In short: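 Seed 2500 LYMP1-001 cells/well, incubate 5 hr at 37 C; add compound, 16 hr at 37 C; add MultiTox-Fluor reagent, 60 min RT; read dead-cell fluorescence Ex/Em=485/520. Normalize to DMSO and 15 uM tetraoctylammonium bromide.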

[7] = MultiTox-Fluor Cytotoxicity Assay - LYMP1-001 - Live Cells (AID 947);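 note: 0% = DMSO only and full inhibition = tetraoctylammonium bromide control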
[8] = Cell Viability - LYMP1-002 - Assay at 16 hr (AID 948);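 note: 0% = DMSO alone and full effect = 92 µM tetraoctylammonium bromide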
In short: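 Seed 2500 LYMP1-002 cells per well in complete medium and hold 5 hr at 37 C. Add compound across a concentration series and incubate 16 hr at 37 C. Add CellTiter-Glo, wait 30 min at room temperature, read luminescence.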

[9] = MultiTox-Fluor Cytotoxicity Assay - LYMP1-002 - Dead Cells (AID 960);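 note: cells exposed to compound for 16 h at 37 °C; nearly all actives have a fitted effect of over 60% in size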
In short: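 Human lymphoblastoid LYMP1-002 cells, 2500/well, treated 16 h at 37 C; dead-cell protease cleavage of bis-AAF-R110 read by fluorescence (485/520); normalized to DMSO and 15 uM tetraoctylammonium bromide; AC50 from Hill fit.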

[10] = MultiTox-Fluor Cytotoxicity Assay - LYMP1-003 - Dead Cells (AID 961);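 note: cells exposed to compound for 16 h at 37 °C; nearly all actives have a fitted effect of over 70% in size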
In short: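 LYMP1-003 lymphoblastoid, 2500 cells/well, 5 hr settle then 16 hr cpd at 37 C; MultiTox-Fluor reagent 60 min RT; Ex/Em 485/520 dead-cell signal; norm. DMSO = 0%, 15 uM tetraoctylammonium bromide = 100%; Hill AC50.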

[11] = MultiTox-Fluor Cytotoxicity Assay - LYMP1-003 - Live Cells (AID 962);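 note: cells exposed to compound for 16 hours at 37 °C; 0% = DMSO only and full loss = 92 µM tetraoctylammonium bromide; cytotoxic hits lower the live-cell protease signal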
In short: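 LYMP1-003 lymphoblastoid cells, 2500/well in complete medium, treated 16 h at 37 C; live-cell protease cleavage of GF-AFC read by fluorescence (Ex/Em 405/510) after 60 min reagent; AC50 from Hill fits of concentration-response.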

[12] = Cell Viability - LYMP1-003 - Assay at 24 hr (AID 963);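 note: plate controls were DMSO only for no effect and tetraoctylammonium bromide positive control for full effect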
In short: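 Human lymphoblastoid LYMP1-003 cells, 2500/well, treated 24 h at 37 C in complete medium. Viability read as intracellular ATP by CellTiter-Glo luminescence after 30 min at room temperature; AC50 from Hill-equation fits of qHTS concentration-response.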

[13] = Cell Viability - LYMP1-003 - Assay at 40 hr (AID 964); note: % is set by controls: 0 for no effect and ±100 for the full control effect; nearly all actives have a fitted effect of over 60% in size
In short: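 LYMP1-003 human lymphoblastoid cells, 2500/well, preincubated 5 h at 37 C, then treated with compound for 40 h at 37 C. Intracellular ATP read by CellTiter-Glo luminescence after 30 min at room temperature; AC50 from Hill-equation fits.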

[14] = Cell Viability - LYMP2-003 (AID 965);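 note: cells exposed to compounds for 24 h before reading; 0% = DMSO only and full effect = 92 µM tetraoctylammonium bromide; nearly all actives have a fitted effect of over 50% in size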
In short: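 Seed 2500 lymphoblastoid cells/well; incubate 5 hr, 37 C; add compounds; incubate 24 hr, 37 C; add CellTiter-Glo, 30 min RT; read luminescence. AC50 from Hill fit.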

[15] = Cell Viability - LYMP2-004 (AID 966);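 note: plate controls were DMSO only for no effect and tetraoctylammonium bromide control for full effect; nearly all actives have a fitted effect of over 65% in size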
In short: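 Lymphoblastoid LYMP2-004 cells, 2500 per well, were preincubated for 5 hr and then treated with compound for 24 h at 37 C in complete medium. Viability was read as cellular ATP by CellTiter-Glo luminescence, and AC50 values were taken from Hill fits to concentration-response data.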

[16] = Cell Viability - LYMP2-005 (AID 967);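 note: plate controls were DMSO only for no effect and 92 µM tetraoctylammonium bromide control for full effect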
In short: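 Acute cytotoxicity is scored as a concentration-dependent drop in intracellular ATP in human lymphoblastoid LYMP2-005 cells after 24 h compound treatment. ATP is quantified by luciferase luminescence, and AC50 is derived by Hill-equation modelling.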

[17] = Cell Viability - LYMP2-009 (AID 968);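 note: 0% = DMSO alone and the full-kill end = tetraoctylammonium bromide at 92 µM; nearly all actives have a fitted effect of over 55% in size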
[18] = Cell Viability - LYMP2-011 (AID 969);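 note: 0% = DMSO only and full inhibition = 92 µM tetraoctylammonium bromide; nearly all actives have a fitted effect of over 60% in size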
In short: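 2500 cells/well in complete medium, compound-treated 24 h at 37 C. Viability read as intracellular ATP by CellTiter-Glo luminescence after 30 min at room temperature. AC50 from Hill fits of qHTS concentration-response data.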

[19] = Cell Viability - LYMP2-015 (AID 971);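 note: 0% = DMSO only and full effect = 92 µM tetraoctylammonium bromide; nearly all actives have a fitted effect of over 55% in size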
In short: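 LYMP2-015 human lymphoblastoid cells (2500/well) in complete medium, compound-treated 24 h at 37 C; viability read as cellular ATP by CellTiter-Glo luminescence after 30 min at room temperature. AC50 from Hill-equation fits of qHTS concentration-response data.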

[20] = Cell Viability - LYMP2-017 (AID 972); note: % is set by controls: 0 for no effect and ±100 for the full control effect; nearly all actives have a fitted effect of over 55% in size
In short: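 LYMP2-017 human lymphoblastoid cells (2500/well) settled 5 hr at 37 C, then exposed to compound 24 hr at 37 C in complete medium. Viability taken as intracellular ATP by CellTiter-Glo luminescence after 30 min at RT; AC50 from Hill fits.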

[21] = Cell Viability - LYMP2-019 (AID 973);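 note: 0% = DMSO alone and full effect = 92 µM tetraoctylammonium bromide; nearly all actives have a fitted effect of over 55% in size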
In short: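 Human lymphoblastoid LYMP2-019 cells (2500/well) preincubated 5 h at 37 C, then treated 24 h at 37 C in complete medium. Viability by CellTiter-Glo ATP luminescence after 30 min at room temperature; AC50 from Hill fits.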

[22] = Cell Viability - LYMP2-021 (AID 974)
In short: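 Human lymphoblastoid LYMP2-021 cells, 2500/well in complete medium, treated 24 hours at 37 C. Intracellular ATP by CellTiter-Glo luminescence (30 min, RT); AC50 from Hill fits of concentration-response.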

[23] = Cell Viability - LYMP2-023 (AID 975)
In short: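 LYMP2-023 human lymphoblastoid cells, 2500/well, preincubated 5 hr at 37 C, then compound-treated 24 hr at 37 C in complete medium. CellTiter-Glo luminescence (ATP) after 30 min at room temperature; AC50 from Hill-equation fits; tetraoctylammonium bromide positive control.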

[24] = Cell Viability - LYMP2-025 (AID 976);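 note: plate controls were DMSO only for no effect and tetraoctylammonium bromide control for full effect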
In short: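 Human lymphoblastoid LYMP2-025 cells, 2500/well, exposed 24 h at 37 C in complete medium in 1536-well qHTS. Viability as cellular ATP by CellTiter-Glo luminescence; AC50 from Hill fits of concentration-response data.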

Cytochrome P450 3A4 (Homo sapiens), sequence (P08684 whole entry, looked up): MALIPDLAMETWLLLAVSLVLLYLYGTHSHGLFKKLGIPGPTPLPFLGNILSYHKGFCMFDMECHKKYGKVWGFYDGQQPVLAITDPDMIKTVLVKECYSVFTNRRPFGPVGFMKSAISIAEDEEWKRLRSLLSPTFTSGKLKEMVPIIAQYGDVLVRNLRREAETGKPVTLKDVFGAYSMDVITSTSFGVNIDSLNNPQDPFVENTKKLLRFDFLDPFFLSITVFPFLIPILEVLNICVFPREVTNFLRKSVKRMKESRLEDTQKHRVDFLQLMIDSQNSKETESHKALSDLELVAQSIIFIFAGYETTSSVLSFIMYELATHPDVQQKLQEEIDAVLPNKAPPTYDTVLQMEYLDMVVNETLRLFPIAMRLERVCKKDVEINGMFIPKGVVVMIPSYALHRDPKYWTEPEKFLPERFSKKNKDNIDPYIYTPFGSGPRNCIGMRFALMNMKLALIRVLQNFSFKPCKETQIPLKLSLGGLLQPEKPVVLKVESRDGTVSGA

CCCCOC(=O)c1ccccc1C(=O)OCCCC
inactive: caspase-3 activation [1] -1.36% | outcome [2] | Potency [3] | Potency [4] | Potency [5] | Potency [6] | Potency [7] | Potency [8] | Potency [9] | Potency [10] | Potency [11] | Potency [12] | Potency [13] | Potency [14] | Potency [15] | Potency [16] | Potency [17] | Potency [18] | Potency [19] | Potency [20] | Potency [21] | Potency [22] | Potency [23] | Potency [24]
